Mtb UGM inh: M. tuberculosis UGM enzyme inhibitors, primary screen, biochemical, fluorescence polarization, single point; UDP-galactopyranose mutase (Mycobacterium tuberculosis (strain ATCC 25618 / H37Rv)), …; inhibition, % at 10 µM; AID 504406, 2011; purified UGM, fluorescence polarization probe displacement; 0.06% of 320,000 active; in the data active = inhibition above about 10%, passing the limit was not always enough
Mtb bLac sens: beta-lactam sensitization of Mtb H37Rv, H37Rv | 0.27% of 330,000 active | M. tuberculosis H37Rv growth with meropenem, percent inhibition | inhibition, % at 25 µM;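 also: growth measured after seven days incubation then overnight dye step; 0% = bacteria only wells and 100% = bacteria with antibiotic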
Rv3671c protease: Rv3671c serine protease inhibitors, primary screen, biochemical, fluorescence polarization, M. tuberculosis H37Rv; AID 2606, 2010; 0.048% of 320,000 active; inhibition, % at 5.96 µM; P9WHR9; in the data active = inhibition above about 38%;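 also: extracellular domain of Rv3671c used as enzyme; 0% = enzyme with DMSO and 100% = no enzyme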
Target sequence (P9WHR9 whole entry, looked up, the tested form may be a part): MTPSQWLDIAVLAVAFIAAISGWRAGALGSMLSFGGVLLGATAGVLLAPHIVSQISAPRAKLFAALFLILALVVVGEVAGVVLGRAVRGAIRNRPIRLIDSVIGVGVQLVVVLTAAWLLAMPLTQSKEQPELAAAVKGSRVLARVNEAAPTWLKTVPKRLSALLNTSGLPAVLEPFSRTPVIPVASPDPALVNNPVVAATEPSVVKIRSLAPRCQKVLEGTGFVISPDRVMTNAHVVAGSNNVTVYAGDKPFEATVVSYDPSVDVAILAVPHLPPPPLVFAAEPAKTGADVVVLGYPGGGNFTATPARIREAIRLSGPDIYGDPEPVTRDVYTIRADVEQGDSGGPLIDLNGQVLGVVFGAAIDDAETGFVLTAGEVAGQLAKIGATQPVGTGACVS
SSB-PriA inh: inhibitors of Klebsiella pneumoniae PriA binding to SSB C-terminal tail, primary screen, biochemical, AlphaScreen; PriA–SSB C-terminal tail interaction (Klebsiella pneumoniae); AlphaScreen SSBct-PriA binding, biotinylated peptide; inhibition, % at 33 µM; 0.6% of 430,000 active; AID 1272365, 2023; in the data active = inhibition mostly above about 37%, no sharp cut-off; inactive = mostly below about 20%;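 also: plate controls were negative control peptide for no effect and reference peptide for full effect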
RecA intein inh: Mtb RecA intein splicing inhibitors, primary screen, biochemical, fluorescence, HTS. 0.75% of 290,000 active. Protein RecA (Mycobacterium tuberculosis (strain ATCC 25618 / H37Rv)), P9WHJ3. cell-free RecA intein splicing. inhibition, % (test concentration not listed); in the data active = inhibition above about 30%;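 also: 0% = vehicle wells and 100% = reference inhibitor control wells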
GFP chromophore: counter-screen: blocks GFP chromophore formation, dose response, counter-screen, biochemical, fluorescence, homogeneous; 83% of 2,100 active; shares compounds with RecA intein inh; EC50, µM; cell-free GFP chromophore formation
* marks the source's active call; other numbers are inactive results; · = no result shown. The list is not random: actives were taken first. Their share in the collection is about 1.1%. Unless noted, no rule for the calls is given here.

SMILES	Mtb UGM inh	Mtb bLac sens	Rv3671c protease	SSB-PriA inh	RecA intein inh	GFP chromophore
COc1cc(C(c2c(C)[nH][nH]c2=O)c2c(C)[nH][nH]c2=O)cc(OC)c1OC	0.2	-5.1	-18.4	-3.4	95.7*	0.508*
COc1cc(C(c2c(C)[nH][nH]c2=O)c2c(C)[nH][nH]c2=O)ccc1OS(=O)(=O)c1ccccc1	1.5	-10.1	-6.0	-20.4	94.9*	0.436*
CNCc1ccccc1Sc1ccc(O)c(O)c1	1.3	-1.1	-1.2	5.9	88.0*	3.27*
O=C(NCCOc1ccccc1)Nc1cccc(F)c1	·	·	·	-6.0	·	·
Cc1cc(F)ccc1S(=O)(=O)N(C(=O)c1ccncc1)c1ccc(OC(=O)c2ccncc2)cc1	-0.5	-6.0	1.4	-3.5	30.5*	·
CCCc1[nH][nH]c(=O)c1C(c1ccc(Br)cc1)C(C#N)C#N (stereo unspecified)	2.0	-3.9	-6.7	8.2	65.8*	10.9*
CCN(c1ccccc1)S(=O)(=O)c1ccc(C(=O)N(CCCN(C)C)c2nc3cc4c(cc3s2)OCO4)cc1	-1.9	73.6	-0.3	32.0	4.3	·
CCc1ccccc1NC(=O)Cn1ccn(-c2ccc3c(c2)OCO3)c(=O)c1=O	·	·	·	-28.0	·	·
Nc1ccc(N)c(C(=O)O)c1	1.4	-2.9	-4.5	7.3	56.8*	9.73*
O=C(O)c1ccnc(C(=O)O)c1	4.1	-1.8	-4.8	56.9*	-5.5	·
O=c1oc(-c2ccc(F)cc2)nc2ccsc12	-1.6	84.0	-19.4	-6.6	26.1	·
COc1ccc(-c2c(=O)n(OC)c3ccccc3[n+]2[O-])cc1OC	1.3	-1.3	-2.4	11.1	42.2*	>38
CC(OC(=O)c1cc(O)c2ccccc2c1O)C(=O)Nc1ccc(C(N)=O)cc1 (stereo unspecified)	-0.6	-3.0	-24.8	17.5	73.1*	5.18*
O=C(N/N=C\c1ccc(-c2ccccc2[N+](=O)[O-])o1)C1COc2ccccc2O1 (stereo unspecified)	0.8	-12.1	-74.8	·	32.6*	38.7*
COC(=O)c1ccccc1NC(=S)NC(=O)c1ccc(C)cc1	0.2	-4.2	-1.6	13.5	36.5*	0.495*
CS(=O)(=O)N1CCN(C(=O)NCCn2nc(-c3ccsc3)cc2C2CC2)C1=O	·	·	·	15.0	·	·
CC(CCc1ccccc1)NC(=O)COC(=O)c1cc(NS(=O)(=O)c2ccc(Cl)c([N+](=O)[O-])c2)ccc1O (stereo unspecified)	-0.6	-2.6	-59.0	14.5	37.5*	>38
CCOc1cc(CNc2ccc(O)cc2)ccc1OCc1ccc(Cl)cc1Cl	1.3	72.2	-2.1	1.8	39.7*	>38
N#CCC(=O)N/N=C\c1ccccc1OC/C=C/c1ccccc1	-7.8	34.7	-18.9	·	2.7	·
O=C(CCl)Nc1ccc(-c2ccccc2)cc1	-1.8	100.2	-6.5	-5.9	75.0*	23.6*
Cc1cc(Br)ccc1OCC(=O)O/N=C(/N)c1ccncc1	·	·	·	-16.0	·	·
O=C(Oc1ccc(N2C(=O)C3C4CCC(C4)C3C2=O)cc1)c1ccco1 (stereo unspecified)	-0.9	-3.2	5.2	9.8	30.3*	>38
COc1cccc2cc(C(=O)NCCn3ccnc3-c3cccnc3)oc12	·	·	·	-19.0	·	·
CCOC(=O)C1=C(C)OC(N)=C(C#N)C1c1cc(SCC)oc1C (stereo unspecified)	-0.6	-5.8	-9.2	-7.3	0.7	·
COc1ccc(-n2nc3c(c2NC(=O)CCl)CSC3)cc1	-0.4	99.1	-2.4	-4.3	33.5*	>38
SMILES	Mtb UGM inh	Mtb bLac sens	Rv3671c protease	SSB-PriA inh	RecA intein inh	GFP chromophore
CC(C)(C)c1ccc(C(=O)OC(c2ccccc2)c2nccc3ccccc23)cc1 (stereo unspecified)	·	·	·	-14.0	·	·
Cc1nc(Nc2ccc(NC(=O)Nc3ccccc3)cc2)cc(OC(C)C)n1	·	·	·	-9.0	·	·
COc1ccccc1N(C(=O)CCl)c1cn(C(C)=O)c2ccccc12	0.1	96.5	0.1	-11.4	51.1*	22.6*
CC(C)(C)c1csc(NC(=O)Nc2ccccc2)n1	2.2	-3.8	1.5	-0.7	1.3	·
NS(=O)(=O)c1ccc(N=Cc2c(O)c3ccccc3oc2=O)cc1	0.9	-1.1	-5.2	-25.5	36.6*	>38
CCn1nc(C(=O)Nc2ccccc2-c2nc3ccccc3s2)cc1C	·	·	·	-3.0	·	·
COc1ccc(C(=O)NCc2nnc(SCc3ccccc3)n2Cc2ccccc2)cc1	·	·	·	25.0	·	·
O=C(CSCc1cc(=O)[nH][nH]1)Nc1ccc(F)cc1	-0.2	-0.2	-11.5	-24.0	84.5*	12.4*
CC(C)(C)Nc1nc(Cl)nc(N(C#N)CN2C(=O)c3ccccc3S2(=O)=O)n1	-1.5	2.7	-19.0	-3.1	50.6*	39.4*
CC(C)(C)c1ccc(OCC(=O)Nc2ccc(CC(N)=O)cc2)cc1	·	·	·	-10.0	·	·
CCC(C)(C)c1ccc(OCCCC(=O)N2CCN(Cc3ccccc3)CC2)c(C(C)(C)CC)c1	·	·	·	-15.0	·	·
CC(CC(=O)Nc1cccc(Cl)c1C)=NNC(=O)Cc1csc(N)n1	·	·	·	-6.2	·	·
CCOC(=O)CCS(=O)(=O)c1nc(-c2ccccc2)cc(C(F)(F)F)n1	0.5	100.2	-5.2	-7.5	78.3*	7.25*
CCOC(=O)c1sc(-c2ccccc2)cc1NC(=O)c1cccc(C(F)(F)F)c1	·	·	·	-17.0	·	·
Cc1[nH][nH]c(=O)c1C(c1ccc(-c2ccccc2C(=O)O)o1)c1c(C)[nH][nH]c1=O	-0.6	-3.1	-200.2	5.0	96.1*	0.493*
O=C1NC(=O)C2(CCN(S(=O)(=O)c3cccc(Cl)c3)CC2)N1	·	·	·	-11.0	·	·
CCOC(=O)C(C#N)C(c1cccnc1)c1c(C)[nH][nH]c1=O (stereo unspecified)	-1.4	12.3	-7.7	1.4	78.2*	11.5*
O=S(=O)(Nc1cccc2ccccc12)c1ccc(Cl)cc1	·	·	·	-10.0	·	·
Nc1cc2c3c(c1)CC(=O)N3CCC2	·	·	·	1.0	·	·
COc1ccc(CNC(=O)CC(C)=NNC(=O)c2ccc(OC)cc2OC)cc1	·	·	·	-3.3	·	·
CCOC(=O)Cc1[nH]nc2c1C(c1ccoc1)C(C#N)=C(N)O2 (stereo unspecified)	0.1	11.4	-3.0	-11.1	65.1*	26.4*
CCOC(=O)Cc1[nH]nc2c1C(Cc1ccccc1)C(C#N)=C(N)O2 (stereo unspecified)	2.1	-1.4	-2.0	-5.0	28.2	·
